Data from PubChem BioAssay AID1159580 (chemical genetic matrix, 2015).
Values joined by “and” are separate entries in the source; they are usually repeats but may differ in a detail not shown here. Equal entries are not always repeated. About 2,000 (36%) of roughly 5,500 compounds were called active. Not shown: some 18% with an inconclusive outcome. Cut-off read from the data, not from the text of the source: active = normalized growth mostly below about 0.91 (no sharp cut-off); inconclusive = no clear call, values can overlap the other calls; inactive = mostly above about 0.92. Some of the results follow.

Assay: chemical genetic growth profiling, strain panel (AID 1159580);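 note: tested at 20 µM; growth read once vehicle control cultures reached saturation at 30 °C; 1 = growth at the plate median or of vehicle wells; lower values mean less growth of the strain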
Settings: S. cerevisiae deletion strains, growth OD

Measured: normalized growth

CCCC(=O)Nc1ccc(OCC(O)CNC(C)C)c(C(C)=O)c1 (stereo unspecified)
inactive: locus YAL013W, strain DEP1, active compounds read low 1.02 | locus YAL021C, strain ccr4, active compounds read low 1 | locus YAL026C, strain drs2, active compounds read low 1.03 | locus YAL030W, strain snc1, active compounds read low 1.02 | locus YBL061C, strain skt5, active compounds read low 1.02 | locus YBR009C, strain hhf1, active compounds read low 1 | locus YBR021W, strain FUR4, active compounds read low 1.02 | locus YBR023C, strain chs3, active compounds read low 1.02 | locus YBR171W, strain sec66, active compounds read low 1.02 | locus YBR229C, strain ROT2, active compounds read low 1.01 | locus YBR231C, strain swc5, active compounds read low 1.04 | locus YBR279W, strain paf1, active compounds read low 1.02 | locus YCL011C, strain gbp2, active compounds read low 1.03 | locus YCL016C, strain dcc1, active compounds read low 1.03 | locus YCL029C, strain bik1, active compounds read low 1.02 | locus YCL069W, strain vba3, active compounds read low 1.02 | locus YCR088W, strain abp1, active compounds read low 1.01 | locus YDL005C, strain med2, active compounds read low 1.01 | locus YDL035C, strain GPR1, active compounds read low 1.02 | locus YDL040C, strain nat1, active compounds read low 1 | locus YDL074C, strain BRE1, active compounds read low 1.05 | locus YDL101C, strain DUN1, active compounds read low 1.02 | locus YDL134C, strain PPH21, active compounds read low 1.01 | locus YDL185W, strain tfp1, active compounds read low 1.02 | locus YDL192W, strain arf1, active compounds read low 1.02 | locus YDR001C, strain nth1, active compounds read low 1.02 | locus YDR069C, strain doa4, active compounds read low 1.01 | locus YDR101C, strain arx1, active compounds read low 1.01 | locus YDR137W, strain rgp1, active compounds read low 1.01 | locus YDR150W, strain NUM1, active compounds read low 1.02 | locus YDR159W, strain sac3, active compounds read low 0.984 | locus YDR162C, strain NBP2, active compounds read low 1.01 | locus YDR195W, strain ref2 0.999 | locus YDR297W, strain sur2, active compounds read low 1.01 | locus YDR318W, strain mcm21, active compounds read low 1.02 | locus YDR334W, strain swr1, active compounds read low 1.01 | locus YDR335W, strain msn5, active compounds read low 1.01 | locus YDR388W, active compounds read low 1.01 | locus YDR392W, strain spt3, active compounds read low 0.995 | locus YDR502C, strain sam2, active compounds read low 1.02 | locus YEL003W, strain gim4, active compounds read low 1.02 | locus YEL037C, strain rad23, active compounds read low 1.02 | locus YEL061C, strain CIN8 (second series), active compounds read low 1.04 | locus YEL061C, strain CIN8, active compounds read low 1.01 | locus YER015W, strain faa2, active compounds read low 1.01 | locus YER016W, strain bim1, active compounds read low 1.03 | locus YER110C, active compounds read low 1.02 | locus YER111C, strain swi4, active compounds read low 1.01 | locus YER155C, strain BEM2 (second series), active compounds read low 0.985 | locus YER155C, strain BEM2, active compounds read low 1.02 | locus YER167W, strain BCK2, active compounds read low 1.04 | locus YFR010W, strain ubp6, active compounds read low 1.01 | locus YGL078C, strain dbp3, active compounds read low 1.01 | locus YGL086W, strain mad1, active compounds read low 0.996 | locus YGL167C, strain pmr1, active compounds read low 1.02 | locus YGL173C, strain kem1, active compounds read low 1.02 | locus YGL227W, strain vid30, active compounds read low 1.03 | locus YGL240W, strain doc1, active compounds read low 0.984 | locus YGL248W, strain PDE1, active compounds read low 1.01 | locus YGL253W, strain hxk2, active compounds read low 1.01 | locus YGR078C, strain PAC10, active compounds read low 1.03 | locus YGR135W, strain pre9, active compounds read low 1.02 | locus YGR229C, strain SMI1, active compounds read low 1.03 | locus YGR252W, strain gcn5, active compounds read low 0.965 | locus YHR013C, strain ard1, active compounds read low 1.02 | locus YHR027C, strain rpn1, active compounds read low 1.02 | locus YHR030C, strain SLT2, active compounds read low 1.01 and 1.04 | locus YHR079C, strain IRE1 (second series), active compounds read low 1.02 | locus YHR079C, strain IRE1, active compounds read low 1.01 | locus YHR094C, strain hxt1, active compounds read low 1.01 | locus YHR129C, strain ARP1, active compounds read low 1.01 | locus YHR142W, strain chs7, active compounds read low 1.04 | locus YHR200W, strain rpn10, active compounds read low 1.02 | locus YIL066C, strain RNR3, active compounds read low 1.02 | locus YIL073C, strain SPO22, active compounds read low 1.05 | locus YIL125W, strain kgd1, active compounds read low 1.01 | locus YIR030C, strain dcg1, active compounds read low 1.02 | locus YJL092W, strain hpr5, active compounds read low 1.01 | locus YJL095W, strain BCK1 (second series), active compounds read low 1.02 | locus YJL095W, strain BCK1, active compounds read low 1.03 and 1.01 | locus YJL115W, strain asf1, active compounds read low 1.01 | locus YJL129C, strain trk1, active compounds read low 1.01 | locus YJL134W, strain LCB3, active compounds read low 1.01 | locus YJL154C, strain vps35, active compounds read low 1.01 | locus YJL164C, strain tpk1, active compounds read low 0.999 | locus YJL166W, strain qcr8, active compounds read low 1.01 | locus YJL168C, strain set2, active compounds read low 1.02 | locus YJL187C, strain SWE1 (second series), active compounds read low 1.02 | locus YJL187C, strain SWE1, active compounds read low 1.02 | locus YJR043C, strain POL32, active compounds read low 1.05 | locus YJR066W, strain TOR1, active compounds read low 0.957
